Screening results from PubChem.
Rows were chosen to be rich in hits. Some 6.9% of all compounds tested hit in one or more screens of this group.
SW480 rerep – DNA re-replication induction in SW480 cells; SW480 DNA re-replication, Hoechst DNA content imaging, 48 h; Potency, µM (highest dose often 46.1 µM), hits mostly activators; 340,000 tested, 1.8% active; AID 624297; further: nearly all actives have a fitted effect of over 55% in size
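Per well, 250 cells were exposed to pinned compound for 48 hr. Nuclear DNA was visualised with Hoechst (40 min, 37 C) and total object intensity recorded by fluorescence scanning.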
IL1B secr inh – inhibitors of inflammasome signaling (IL-1 beta secretion) | THP-1 LPS/ATP IL-1B secretion, AlphaLISA, 16 h; active compounds read low | activity change, % at 57.5 µM | 360,000 tested, 4.7% active | AID 743279; in the data active means activity change below about -50%; inconclusive means mostly about -30% to -49%
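THP-1 cells pretreated 1 hr with compounds (up to 57.5 uM final), then stimulated with LPS (250 ng/mL final) plus ATP (1.25 mM final); secreted IL-1B measured by AlphaLISA after 16 hr, decreased signal indicating inhibition.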
Giardia kill – Giardia lamblia killing | AID 540267 | 340,000 tested, 0.15% active | Giardia lamblia trophozoite viability | activity change, % at 7.66 µM, hits read low; in the data active means activity change below about -80%; inconclusive means between about -30% and that limit;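 further: parasites exposed to compound for two days anaerobically before the ATP read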
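Viability, read as ATP luminescence: trophozoites at 100 cells/well, compound added, 48 hrs anaerobic at 37 deg C, then 15-30 min room-temperature development before reading.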
Vif-APOBEC3G blk – blocks the Vif interaction with human APOBEC3G; Q9HC16; HeLa A3G-eYFP + Vif (tagged APOBEC3G with the HIV-1 protein that degrades it), YFP fluorescence, overnight; Potency, µM (top dose mostly 46.1 µM), actives largely listed as inhibitors; 410,000 tested, 0.076% active; AID 602310; further: nearly all actives have a fitted effect of over 60% in size
Target sequence (Q9HC16 whole entry, looked up): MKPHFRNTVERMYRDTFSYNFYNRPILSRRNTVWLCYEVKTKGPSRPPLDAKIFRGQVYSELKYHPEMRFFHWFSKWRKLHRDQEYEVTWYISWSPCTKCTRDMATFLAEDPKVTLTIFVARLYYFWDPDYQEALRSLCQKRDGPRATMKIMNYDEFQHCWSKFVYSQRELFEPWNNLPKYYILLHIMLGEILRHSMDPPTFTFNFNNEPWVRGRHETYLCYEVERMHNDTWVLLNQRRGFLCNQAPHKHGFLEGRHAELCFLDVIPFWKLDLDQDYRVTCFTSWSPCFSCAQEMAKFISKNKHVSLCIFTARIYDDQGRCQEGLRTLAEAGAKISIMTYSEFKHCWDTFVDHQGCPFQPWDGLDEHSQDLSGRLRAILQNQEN
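HeLa cells stably expressing Vif and C-terminally eYFP-tagged A3G, seeded overnight at 37 deg C, then exposed to compound by pintool overnight at 37 deg C. Rise in yellow fluorescence (Ex 488/Em 500-530, Acumen) marks blocked Vif-driven A3G degradation.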
Vif-APOBEC3F blk – Vif-A3F binding inhibition. 390,000 tested, 0.2% active. AID 602313. Potency, µM (top dose mostly 46.1 µM). HeLa A3F-eYFP + Vif (tagged APOBEC3F with the HIV-1 protein that degrades it), YFP fluorescence increase; further: nearly all actives have a fitted effect of over 65% in size
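HeLa cells stably expressing A3F-eYFP plus Vif, plated and incubated overnight at 37 deg C, then exposed to compounds overnight at 37 deg C. Blocked degradation read as raised yellow fluorescence (Ex 488/Em 500-530).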
MCF10A rerep – induces DNA re-replication in MCF 10a normal breast cells; 350,000 tested, 2.9% active; MCF 10A DNA re-replication, Hoechst nuclear intensity, 48 h; Potency, µM (doses to about 46.1 µM), usual class: activators; further: nearly all actives have a fitted effect of over 50% in size
Numbers stand for hits. Unless noted, the call rests on the fitted dose curve; in most records, active means well fitted curve in the direction sought with a large enough effect; inconclusive means small, poorly fitted or top-dose-only effect, or another doubt; inactive means no such curve, though single readings can be large; an effect the other way counts as inactive or inconclusive.

CCOC(=O)N1CCc2c(sc3c2c(=O)n(CCc2ccccc2)c(=O)n3CC(=O)Nc2ccccc2C)C1 was read as Vif-APOBEC3G blk inactive and Vif-APOBEC3F blk inactive.
For COc1ccccc1NC(=O)Cn1c(=O)n(-c2cccc(C)c2)c(=O)c2c1c1cc(C)ccc1n2C the results were Vif-APOBEC3G blk inactive and Vif-APOBEC3F blk inactive.
Screening NC(Cc1ccc(C(F)(F)F)cc1)c1csc(Nc2ccc(C(=O)c3ccccc3)cc2)n1 (centres undefined) returned IL1B secr inh -70 and Vif-APOBEC3G blk inactive.
For O=C1c2ccccc2C(=O)N1c1ccccn1 the results were Giardia kill inactive and Vif-APOBEC3G blk inactive.
`COc1ccc(C2=C(O)C(C)N(c3ccccc3)C2=N)cc1OC` (centres undefined) gave SW480 rerep inactive, IL1B secr inh inactive, Giardia kill inactive, Vif-APOBEC3G blk inactive, Vif-APOBEC3F blk inactive and MCF10A rerep inactive.
CSc1ccc(S(=O)(=O)NCC(=O)OCC(=O)NCc2cccs2)cc1[N+](=O)[O-] was read as SW480 rerep inactive, IL1B secr inh -66, Giardia kill inactive, Vif-APOBEC3G blk inactive, Vif-APOBEC3F blk inactive and MCF10A rerep inconclusive.
CCOC(=O)c1[nH]c(C)c(CCC(=O)Nc2ccc(C)cc2Cl)c1C was read as Vif-APOBEC3G blk inactive and Vif-APOBEC3F blk inactive.
CSc1ccc(Cn2c(C)c(C(=O)NCc3cccc(C)c3)sc2=O)cc1 was read as IL1B secr inh -65 and Vif-APOBEC3G blk inactive.
`COc1ccc(CN2CCCC(CO)(Cc3ccc(F)cc3F)C2)cc1` (centres undefined) gave SW480 rerep inactive, IL1B secr inh -84, Giardia kill inactive, Vif-APOBEC3G blk inactive, Vif-APOBEC3F blk inactive and MCF10A rerep inconclusive.
For Cc1ccccc1CSc1ncc(CO)n1Cc1ccc(F)cc1 the results were Vif-APOBEC3G blk inactive and Vif-APOBEC3F blk inactive.
Cc1cc(C)c(NC(=O)c2cc(C)nc3c2c(C)nn3-c2cccc(F)c2)c(C)c1 was read as Vif-APOBEC3G blk inactive and Vif-APOBEC3F blk inactive.
`Cc1ccc(NC(=O)c2ccc3c(c2)OCCO3)cc1C` gave SW480 rerep inactive, IL1B secr inh -50, Giardia kill inactive, Vif-APOBEC3G blk inactive, Vif-APOBEC3F blk inactive and MCF10A rerep inactive.
For Cc1cc(N2CCCC2)nc2ccc(NC(=S)NC(C)C)cc12 the results were SW480 rerep inconclusive, IL1B secr inh inactive, Giardia kill inactive, Vif-APOBEC3G blk inactive, Vif-APOBEC3F blk inactive and MCF10A rerep inconclusive.
`O=C(Nc1ccc(OC(F)(F)F)cc1)C(NS(=O)(=O)c1cccc2nsnc12)c1ccccc1` (centres undefined) gave Vif-APOBEC3G blk inactive and Vif-APOBEC3F blk inactive.
`CCOC(=O)C1CCN(C(c2cccc(F)c2)c2c(O)cc(C)n(Cc3ccco3)c2=O)CC1` (centres undefined) gave Vif-APOBEC3G blk inactive and Vif-APOBEC3F blk inactive.
`NS(=O)(=O)c1ccc(NCc2ccccc2OCc2ccc(F)cc2)cc1` gave SW480 rerep inactive, IL1B secr inh inactive, Giardia kill inactive, Vif-APOBEC3G blk inactive, Vif-APOBEC3F blk inactive and MCF10A rerep inactive.
`CC(C)Nc1cc(N2CCN(C3CCCCC3)CC2)c2noc3c2c1C(=O)c1ccccc1-3` gave Vif-APOBEC3G blk inactive and Vif-APOBEC3F blk inconclusive.
`OCCNCCCCOc1ccc(OCc2ccccc2)cc1` gave SW480 rerep inactive, IL1B secr inh -81, Giardia kill inactive, Vif-APOBEC3G blk inactive, Vif-APOBEC3F blk inactive and MCF10A rerep inconclusive.
Cc1ccc2oc(C(Cl)(Cl)Cl)cc(=O)c2c1 was read as SW480 rerep inactive, IL1B secr inh -100, Giardia kill inactive, Vif-APOBEC3G blk inactive, Vif-APOBEC3F blk inactive and MCF10A rerep inactive.
Screening O=S1(=O)N=C(N/N=C/c2cccs2)c2ccccc21 returned SW480 rerep inactive, IL1B secr inh -99, Giardia kill inactive, Vif-APOBEC3G blk inactive, Vif-APOBEC3F blk inactive and MCF10A rerep inactive.
COCCOC(=O)N1CCN(/[N+]([O-])=N/Oc2ccc([N+](=O)[O-])cc2[N+](=O)[O-])CC1 was read as Vif-APOBEC3G blk inactive.
Clc1ccc(-c2nnnn2-c2ccc(Cl)cc2)cc1 was read as SW480 rerep inactive, IL1B secr inh inactive, Giardia kill inactive, Vif-APOBEC3G blk inactive, Vif-APOBEC3F blk inactive and MCF10A rerep inactive.
`Cc1cc(Cl)ccc1NC(=O)CN1C(=O)COc2ccc(S(=O)(=O)N3CCC(C)CC3)cc21` gave Vif-APOBEC3G blk inactive and Vif-APOBEC3F blk inactive.
For O=C(N/N=C/c1ccc2c(c1)OCO2)c1cc(-c2ccco2)nc2ccccc12 the results were SW480 rerep 15µM, IL1B secr inh inactive, Giardia kill inactive, Vif-APOBEC3G blk inconclusive, Vif-APOBEC3F blk inactive and MCF10A rerep inconclusive.
For CCOC(=O)COc1ccc(Br)cc1/C=C\c1[nH]c(=O)[nH]c(=O)c1[N+](=O)[O-] the results were SW480 rerep inconclusive, IL1B secr inh inactive, Giardia kill inactive, Vif-APOBEC3G blk inconclusive, Vif-APOBEC3F blk inactive and MCF10A rerep 8.2µM.
For O=C(Nc1ccc(Br)cc1F)c1cnn2c1NC(=C1CC1)C=C2C(F)F the results were Vif-APOBEC3G blk inactive.
O=C(Nc1ccc(F)cc1)[C@H](CSCc1ccccc1)N1Cc2ccccc2C1=O was read as Vif-APOBEC3G blk inactive and Vif-APOBEC3F blk inactive.
For CC1=C(C(=O)OC2CCCCC2)C(c2ccccc2)NC(=O)N1 (centres undefined) the results were SW480 rerep inactive, IL1B secr inh inactive, Giardia kill inactive, Vif-APOBEC3G blk inactive, Vif-APOBEC3F blk inactive and MCF10A rerep inactive.
For O=C(N/N=C/c1c(O)ccc2ccccc12)c1cccc(C(F)(F)F)c1 the results were SW480 rerep inconclusive, IL1B secr inh inactive, Giardia kill inactive, Vif-APOBEC3G blk inconclusive, Vif-APOBEC3F blk inconclusive and MCF10A rerep 4.61µM.
`CCOC(=O)C(C(=O)OCC)C(Nc1cccc(Br)c1)c1ccccc1` (centres undefined) gave SW480 rerep inconclusive, IL1B secr inh -68, Giardia kill inactive, Vif-APOBEC3G blk inconclusive, Vif-APOBEC3F blk inactive and MCF10A rerep inconclusive.
Screening Cc1ccc(CNC(=O)c2c(-c3ccccc3F)noc2C)o1 returned Vif-APOBEC3G blk inactive and Vif-APOBEC3F blk inactive.
